# PubChem BioAssay AID488913 (National Center for Advancing Translational Sciences (NCATS), 2010)
# Records with an inconclusive call do not appear. Active and inactive are the calls of the source. Calls follow the shape of the dose curve; as a rule, active = well fitted inhibition curve with a large enough effect; inconclusive = small, poorly fitted or top-dose-only effect, or effect the other way; inactive = no such curve, though single readings can be large or run the other way.
# Assay: Confirmation Concentration-Response Assay for lipid storage modulators: for probe SAR
# Details: Drosophila S3 cells, BODIPY lipid droplet fluorescence, 18-24 h; series mostly up to 46.1 µM
# Excerpt: NIH Molecular Libraries Probe Production Centers Network [MLPCN] NIH Chemical Genomics Center [NCGC] MLPCN Grant: 1 R03 MH085686-01 Assay Submitter (PI): Beller, Mathias; Max-Planck-Institut fur Biophysikalische Chemie NCGC Assay Overview: Storing lipids as a reservoir for energy or the anabolism of elementary metabolites is a common feature of probably all cells and is conserved from bacteria to humans. The universal cellular lipid storage organelle is the so-called lipid storage droplet (LD). Although ubiquitous, LDs share a simple structure composed of a hydrophobic core that harbors the storage lipids, which is shielded by a droplet-specific phospholipid monolayer to which proteins are attached. The current model of LD biogenesis involves an incorporation of the lipid core into the membrane leaflets of the endoplasmic reticulum (ER) followed by a subsequent budding-like maturation of a LD, which ultimately pinches off. Once released, LD volume can increase by localized lipogenesis or fusion of existing droplets. Storage lipids are re-mobilized enzymatically by lipase activity. Lipase regulation in the adipocyte is heavily studied and involves multiple components including catecholamine signaling, the LD-associated proteins Perilipin and comparative gene identification-58 (CGI-58) and at least two lipases named hormone sensitive lipase (HSL) and adipocyte triglyceride lipase (ATGL). LD regulation outside of the adipocyte is poorly understood and only few components are known. However, there is an urgent need to learn more about ectopic fat depots as mislocalized storage of lipids, for example in the liver or muscle, is an eminent health problem associated with insulin resistance or the metabolic syndrome. We developed a laser-scanning cytometer assay to enable 1,536-well screening and combined the results of the small molecules screen with an RNAi database based on lipid storage.
# We dispensed 4 uL of cells at 1.25 x 10^6 cells/mL into LoBase Aurora COC 1,536-well plates (black walled, clear bottom) with a bottle-valve solenoid-based dispenser (Aurora) to obtain 5,000 cells/well. Triacsin C (Sigma-Aldrich T-4540), an inhibitor of long-chain fatty acyl CoA synthetase that blocks synthesis of triglycerides, was used as a positive control for lipid under-storage. A total of 23 nL of compound solution of different concentrations were transferred to the assay plates using a Kalypsys pin tool equipped with a 1,536-pin array containing 10-nL slotted pins (FP1S10, 0.457-mm diameter, 50.8 mm long; V&P Scientific). One microliter of oleic acid (400 uM) was added, and the plate was lidded with stainless steel rubber gasket lined lids containing pinholes. After 18-24 h incubation at 24 degree Celsius and 95% humidity, 4 uL of the dyes BODIPY 493/503 (Molecular Probes) and the Cell Tracker Red CMTPX dye (Molecular Probes) were added to the wells to stain lipid droplets and enumerate cell number, respectively. Fluorescence was detected by excitation of the fluorophores with a 488-nm laser on an Acumen Explorer (TTP Lab Tech). The total intensity in channel 1 (500-530 nm) reflected lipid droplet accumulation. Cells were detected using channel 3 (575- 640 nm) with 5-um width and 100-um depth filters. The ratio of the total intensity in PMT channel 1 over total intensity of channel 3 was also calculated. Percent activity was computed relative to an internal control (100% inhibited lipid droplet deposition due to the presence of 20 uM Triacsin C), which was added to 32 wells/plate.
row,Compound,Potency
1,CCOc1ccc(CCNC(=O)c2cc3ccccc3n2C)cc1OCC,7910 nM (active)
2,CCOC(=O)C1CCN(C(=O)C2(NC(=O)NCc3ccccc3)CCCCC2)CC1,4450 nM (active)
3,O=C(CSc1nnc(NCc2ccccc2)s1)Nc1nc(-c2cccc(Br)c2)cs1,1250 nM (active)
4,O=C(Cc1ccccc1)NC1CCCc2c1cnn2-c1ccc(F)cc1F (stereo not given),inactive
5,O=C(NC1CCCc2c1cnn2-c1ccc(F)cc1F)C1CC1 (stereo not given),1580 nM (active)
6,O=C(NC1CCCc2c1cnn2-c1ccccc1F)c1ccc2ncccc2c1 (stereo not given),2230 nM (active)
7,O=C(NCCc1ccc2c(c1)OCO2)c1cc2sccc2n1Cc1ccccc1,inactive
8,CC(C)(C)OC(=O)N1CCCCC1C(=O)NC1CCCc2c1cnn2-c1ccc(F)cc1F (stereo not given),inactive
9,COc1ccc(-n2ncc3c2CCCC3NC(=O)c2cnc(C)cn2)cc1 (stereo not given),1580 nM (active)
10,CCOc1ccc(CCNC(=O)CN(C)C)cc1OCC,inactive
11,CCn1c(C(=O)NCCc2ccc(OC)c(OC)c2)cc2sccc21,3970 nM (active)
12,COc1ccc(CCNC(=O)c2cc3sccc3n2Cc2ccccc2)cc1OC,315 nM (active)
13,O=C(NC1CCCc2c1cnn2-c1ccc(F)cc1F)C1CCCCN1 (stereo not given),inactive
14,COc1ccc(-c2csc(NC(=O)CSc3nnc(Nc4ccccc4)s3)n2)cc1,628 nM (active)
15,Cc1cccc(Nc2nnc(SCC(=O)Nc3nc(-c4ccc(F)cc4)cs3)s2)c1,628 nM (active)
16,CCOc1ccc(CCNC(=O)c2cc3c(s2)CCC3)cc1OCC,560 nM (active)
17,O=C(NC1CCCc2c1cnn2-c1ccc(F)cc1F)c1ccccc1 (stereo not given),56 nM (active)
18,O=C(NC1CCCc2c1cnn2-c1ccc(F)cc1F)c1ccsc1 (stereo not given),31.5 nM (active)
19,CC1(C)CCC(c2ccc(Cl)cc2)=C(CN2CCN(c3ccc(C(=O)NS(=O)(=O)c4ccc(N[C@H](CCN5CCOCC5)CSc5ccccc5)c(S(=O)(=O)C(F)(F)F)c4)cc3)CC2)C1,996 nM (active)
20,CCOc1ccc(CCNC(=O)c2cc3sccc3n2CC=C(C)C)cc1OCC,79.1 nM (active)

row,Compound,Potency
1,COc1ccc(-c2csc(NC(=O)CSc3nnc(NC4CC4)s3)n2)cc1OC,inactive
2,CCOc1ccc(CCNC(=O)c2cc3sccc3n2Cc2ccc(OC(F)F)cc2)cc1OCC,6.3 nM (active)
3,COc1ccc(CCNC(=O)c2cc3sccc3n2Cc2ccc(F)cc2)cc1OC,499 nM (active)
4,O=C(O)CCc1ccc(NCc2cccc(Oc3ccccc3)c2)cc1,inactive
5,CCOC(=O)C1CCN(C(=O)C2(NC(=O)Nc3ccccc3Cl)CCC2)CC1,2810 nM (active)
6,O=C(NC1CCCc2c1cnn2-c1ccc(F)cc1F)C1CCCCC1 (stereo not given),4990 nM (active)
7,O=C(NC1CCCc2c1cnn2-c1ccc(F)cc1F)c1ccncc1 (stereo not given),9960 nM (active)
8,O=C(N[C@H]1CCCc2c1cnn2-c1ccc(F)cc1F)c1ccccn1,7910 nM (active)
9,Cc1ccc(-c2cnc(SCC(=O)Nc3nccs3)n2Cc2ccco2)cc1,inactive
10,Cc1ccc(C)c(-c2csc(NC(=O)CSc3nnc(Nc4ccc(OC(F)(F)F)cc4)s3)n2)c1,inactive
11,O=C(NC1CCCc2c1cnn2-c1ccc(F)cc1F)c1ccc(F)cc1 (stereo not given),445 nM (active)
12,CC1=C(C(=O)NC2CCCc3c2cnn3-c2ccc(F)cc2F)OCCO1 (stereo not given),15.8 nM (active)
13,COc1ccc(NC(=S)N2CCN(c3cccc(Cl)c3)CC2)c(OC)c1,inactive
14,O=C(NC1CCCc2c1cnn2-c1ccc(F)cc1F)c1c(F)cccc1Cl (stereo not given),3530 nM (active)
15,O=C(NCCc1ccc(O)c(O)c1)c1cc2sccc2n1Cc1ccccc1,inactive
16,CCOc1ccc(CCNC(=O)c2cc3sccc3[nH]2)cc1OCC,7910 nM (active)
17,CCOc1ccc(CCNC(=O)c2cccc(C(=O)c3ccccc3)c2)cc1OCC,15800 nM (active)
18,S=C(Nc1cc(Cl)ccc1Oc1ccccc1)N1CCN(c2ncccn2)CC1,12500 nM (active)
19,CN(C)CC(=O)NC1CCCc2c1cnn2-c1ccc(F)cc1F (stereo not given),inactive
20,CCOc1ccc(CCNC(=O)c2cc3sccc3n2CC)cc1OCC,158 nM (active)
